Measurements: PubChem BioAssay
Activity calls are given as the source filed them. Unless noted, no rule for the calls is given here.

Tests used:
[1] = test system: Wnt5a (protein binding on small-molecule microarray); experiment: small molecules binding Wnt5a protein – biophysical, small-molecule microarray, 635/667 nm fluorescence, primary screen (AID 1142); conditions: 635 nm fluorescence, higher = more signal;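 also: fluorescence read at 667 nm with signal to noise per printed feature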
[2] = ATP-based viability of Huh7 replicon cells – cell-based, CellTiter-Glo luminescence, basal, 48 h, cytotoxicity control for HCV replication inhibitor project, primary screen (AID 1143); conditions: higher = more signal, called active from +8 up or from −8 down;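 also: Huh7 hepatoma cells carrying a hepatitis C replication reporter with no stimulus; test concentration not given here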
[3] = Pseudomonas biofilm growth suppression – PAO1 strain, BacTiter-Glo luminescence, LB-PBS, primary screen (AID 1144); conditions: P. aeruginosa PAO1 biofilm, 12 h, higher = more signal
[4] = basal CRE-LacZ reporter activity in PC12 – cell-based, unstimulated, primary screen (AID 1145); conditions: no forskolin, luminescence, 4.5 h, higher = more signal, called active from +8 up or from −8 down
[5] = forskolin-driven CRE-LacZ activity in PC12 – cell-based, CRE-LacZ reporter, forskolin-stimulated, primary screen (AID 1146); conditions: luminescence, 4.5 h, higher = more signal, called active from +8 up or from −8 down;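 also: PC12 cells with 6xCRE LacZ reporter stimulated by forskolin 10 µM; beta-galactosidase reporter signal reflecting CREB driven transcription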
[6] = biological target: Streptavidin (Streptomyces avidinii) (UniProt P22629); experiment: compounds binding control protein streptavidin – biophysical, small-molecule microarray, 635/667 nm fluorescence, artefact control for SMM compound annotation, primary screen (AID 1147); conditions: higher = more signal;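 also: signal reflects streptavidin binding to arrayed compounds as a control protein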
Sequence of Streptavidin (Streptomyces avidinii) (P22629 whole entry, looked up): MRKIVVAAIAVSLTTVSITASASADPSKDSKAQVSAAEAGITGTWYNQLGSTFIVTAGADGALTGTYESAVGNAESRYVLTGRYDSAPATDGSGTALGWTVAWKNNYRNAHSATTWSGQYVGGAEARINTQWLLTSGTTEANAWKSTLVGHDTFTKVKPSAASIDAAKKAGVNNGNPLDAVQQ

[7] = probe aInhba binding on compound microarray – biochemical, small-molecule microarray, 635/667 nm fluorescence, primary screen (AID 1148); conditions: higher = more signal;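 also: score merges 667nm spot fluorescence with signal-to-noise for antibody binding to printed compounds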
[8] = biological target: Torsin-1A (Homo sapiens) (UniProt O14656); experiment: TOR1A wild-type binding on microarray – cell lysate, small-molecule microarray, lysate, 635/667 nm, primary screen (AID 1149); conditions: COS7 hTOR1A-WT lysate, 635 nm fluorescence, higher = more signal
Sequence of Torsin-1A (Homo sapiens) (O14656 whole entry, looked up): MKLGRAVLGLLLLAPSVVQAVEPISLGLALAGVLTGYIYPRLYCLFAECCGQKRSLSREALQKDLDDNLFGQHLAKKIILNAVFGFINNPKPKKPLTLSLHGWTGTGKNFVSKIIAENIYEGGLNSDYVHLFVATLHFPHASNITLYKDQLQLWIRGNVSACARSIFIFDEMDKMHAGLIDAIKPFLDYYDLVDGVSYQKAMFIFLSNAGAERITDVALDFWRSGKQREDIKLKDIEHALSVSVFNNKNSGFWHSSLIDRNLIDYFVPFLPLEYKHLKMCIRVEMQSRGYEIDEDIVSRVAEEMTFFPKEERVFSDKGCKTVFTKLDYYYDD

[9] = biological target: Torsin-1A (Homo sapiens) (UniProt O14656); experiment: torsin A mutant lysate binding on microarrays – cell lysate, small-molecule microarray, COS7 lysate, 635/667 nm fluorescence, primary screen (AID 1150); conditions: COS7 hTOR1A mutant lysate, 635 nm fluorescence, higher = more signal;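 also: score pools 667 nm emission and signal to noise measuring lysate protein binding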
[10] = test system: Sonic hedgehog protein (Shh); experiment: Sonic hedgehog microarray binding compounds – biochemical, small-molecule microarray, 635/667 nm fluorescence, primary screen (AID 1151); conditions: 635 nm fluorescence, higher = more signal;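 also: Shh protein binding to compounds spotted on small-molecule microarray slides; score combines spot fluorescence intensity with signal-to-noise across triplicate slides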
[11] = optical density shifts of acrAB sulA E. coli – strain DRC41, OD650, 48 h, E. coli filamentation inducer project, primary screen (AID 1152); conditions: higher = more signal, called active from +8 up or from −8 down;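 also: E. coli MC1000 strain DRC41 lacking acrAB efflux pump and sulA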
[12] = probe aLefty1 binding on compound microarray – biochemical, small-molecule microarray, 635/667 nm fluorescence, primary screen (AID 1153); conditions: higher = more signal;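 also: score merges spot fluorescence with signal-to-noise ratio from the scanned slide images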
[13] = plasmodial surface anion channel blockers, osmotic lysis – cell-based, P. falciparum Indochina, OD700, 1 h, primary screen (AID 1154); conditions: P. falciparum Indochina infected RBC osmotic lysis, higher = more signal, called active from +8 up or from −8 down
[14] = plasmodial surface anion channel blockers, osmotic lysis – cell-based, P. falciparum Indochina, OD700, 2 h, primary screen (AID 1155);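 also: lysis reports solute entry through the parasite surface anion channel PSAC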; conditions: P. falciparum Indochina infected erythrocytes, higher = more signal, called active from +8 up or from −8 down
[15] = changes in parasitized red cell lysis, either direction – P. falciparum Indochina, OD700, 3 h, PSAC antagonist project, primary screen (AID 1156); conditions: P. falciparum-infected erythrocytes, osmotic lysis, higher = more signal, called active from +8 up or from −8 down
[16] = plasmodial surface anion channel blockers, osmotic lysis – cell-based, P. falciparum Indochina, OD700, 18 h, primary screen (AID 1157); conditions: P. falciparum Indochina infected erythrocytes, osmotic lysis OD700, 18 h; higher = more signal, called active from +8 up or from −8 down
[17] = S6 kinase pathway phospho-S6 level changes – cell-based, A549, cytoblot, luminescence, serum-stimulated, primary screen (AID 1158); conditions: 5 h, higher = more signal;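 also: serum-stimulated A549 lung adenocarcinoma cells; signal is phosphorylated S6 detected by cytoblot immunostaining with HRP secondary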
[18] = biological target: NADPH oxidase 2 (Homo sapiens) (UniProt P04839); experiment: compounds shifting NOX2 Amplex Red fluorescence – cell-based, HEK293-NOX2, PMA-stimulated, NOX inhibitor project, primary screen (AID 1159); conditions: 45 min, higher = more signal, called active from +8 up or from −8 down; also: test concentration not given here
Sequence of NADPH oxidase 2 (Homo sapiens) (P04839 whole entry, looked up): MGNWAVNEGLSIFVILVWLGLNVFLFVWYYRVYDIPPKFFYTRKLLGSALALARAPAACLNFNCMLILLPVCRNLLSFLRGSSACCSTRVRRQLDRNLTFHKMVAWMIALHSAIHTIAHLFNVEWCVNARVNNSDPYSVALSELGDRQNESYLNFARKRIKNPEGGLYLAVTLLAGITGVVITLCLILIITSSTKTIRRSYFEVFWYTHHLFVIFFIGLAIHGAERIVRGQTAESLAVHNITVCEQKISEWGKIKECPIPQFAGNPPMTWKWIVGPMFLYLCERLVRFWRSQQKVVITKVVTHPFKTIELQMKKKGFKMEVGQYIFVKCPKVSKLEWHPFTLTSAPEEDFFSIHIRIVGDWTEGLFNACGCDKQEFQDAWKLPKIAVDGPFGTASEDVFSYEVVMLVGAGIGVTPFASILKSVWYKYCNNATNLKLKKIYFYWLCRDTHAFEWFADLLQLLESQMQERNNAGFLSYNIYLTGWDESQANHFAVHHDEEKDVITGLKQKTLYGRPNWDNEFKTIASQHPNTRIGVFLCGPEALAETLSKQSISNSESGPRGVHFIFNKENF

[19] = biological target: NADPH oxidase 4 (Homo sapiens) (UniProt Q9NPH5); experiment: compounds shifting NOX4 Amplex Red fluorescence – cell-based, HEK293-NOX4, tetracycline-induced, NOX inhibitor project, primary screen (AID 1160); conditions: HEK293-NOX4, Amplex Red H2O2 fluorescence, 45 min; higher = more signal, called active from +8 up or from −8 down
Sequence of NADPH oxidase 4 (Homo sapiens) (Q9NPH5 whole entry, looked up): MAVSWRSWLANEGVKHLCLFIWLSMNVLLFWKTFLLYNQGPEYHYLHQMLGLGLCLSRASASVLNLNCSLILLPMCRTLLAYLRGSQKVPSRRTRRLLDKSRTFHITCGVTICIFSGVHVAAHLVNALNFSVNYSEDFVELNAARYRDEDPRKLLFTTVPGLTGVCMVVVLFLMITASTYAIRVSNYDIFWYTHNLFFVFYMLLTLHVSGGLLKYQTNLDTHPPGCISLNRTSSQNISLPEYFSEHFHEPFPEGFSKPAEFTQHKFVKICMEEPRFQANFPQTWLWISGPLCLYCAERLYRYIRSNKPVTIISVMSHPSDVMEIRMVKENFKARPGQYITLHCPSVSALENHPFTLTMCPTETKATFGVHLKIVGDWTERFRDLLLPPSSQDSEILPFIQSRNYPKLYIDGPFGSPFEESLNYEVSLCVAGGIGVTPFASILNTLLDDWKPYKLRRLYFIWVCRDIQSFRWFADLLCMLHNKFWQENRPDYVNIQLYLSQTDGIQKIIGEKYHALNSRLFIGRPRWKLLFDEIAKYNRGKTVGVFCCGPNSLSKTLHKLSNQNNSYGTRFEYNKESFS

[20] = biological target: NADPH oxidase 5 (Homo sapiens) (UniProt Q96PH1); experiment: compounds shifting NOX5 Amplex Red fluorescence – cell-based, HEK293-NOX5, NOX inhibitor project, primary screen (AID 1161); conditions: HEK293-NOX5, ionomycin, 45 min, higher = more signal
Sequence of NADPH oxidase 5 (Homo sapiens) (Q96PH1 whole entry, looked up): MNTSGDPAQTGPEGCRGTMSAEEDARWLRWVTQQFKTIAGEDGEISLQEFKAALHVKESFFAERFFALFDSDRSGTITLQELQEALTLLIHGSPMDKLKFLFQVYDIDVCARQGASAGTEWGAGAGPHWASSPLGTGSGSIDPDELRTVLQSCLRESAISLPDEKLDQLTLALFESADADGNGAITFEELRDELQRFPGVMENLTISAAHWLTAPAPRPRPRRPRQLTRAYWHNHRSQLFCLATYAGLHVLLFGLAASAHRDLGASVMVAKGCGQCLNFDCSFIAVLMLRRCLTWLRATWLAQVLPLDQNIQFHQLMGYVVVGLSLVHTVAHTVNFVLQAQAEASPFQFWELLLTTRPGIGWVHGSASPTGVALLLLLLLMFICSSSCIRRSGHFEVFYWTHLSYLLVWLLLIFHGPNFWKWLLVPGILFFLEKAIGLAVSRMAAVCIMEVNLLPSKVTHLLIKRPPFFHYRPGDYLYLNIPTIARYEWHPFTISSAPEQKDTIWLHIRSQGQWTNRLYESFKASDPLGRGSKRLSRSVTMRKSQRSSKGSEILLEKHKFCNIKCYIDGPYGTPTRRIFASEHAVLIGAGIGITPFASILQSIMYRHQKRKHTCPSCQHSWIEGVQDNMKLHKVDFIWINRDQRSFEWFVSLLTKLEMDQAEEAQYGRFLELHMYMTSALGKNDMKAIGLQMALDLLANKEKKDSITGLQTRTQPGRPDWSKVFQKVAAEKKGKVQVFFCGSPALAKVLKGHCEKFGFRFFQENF

SMILES	composite z-score [1]	z-score [2]	z-score [3]	z-score [4]	z-score [5]	composite z-score [6]	composite z-score [7]	composite z-score [8]	composite z-score [9]	composite z-score [10]	z-score [11]	composite z-score [12]	z-score [13]	z-score [14]	z-score [15]	z-score [16]	z-score [17]	z-score [18]	z-score [19]	z-score [20]
CC(C)OC(=O)C=C1C[C@@H](c2cccc(Cl)c2)O[C@@H](c2cccc(Cl)c2)O1	-0.0889	-0.0636 (inactive)	-0.179 (inactive)	0.192 (inactive)	1.03 (inactive)	0.776	0.0956	0.686	-0.365	-1.16	-0.411 (inactive)	0.165	0.915 (inactive)	0.584 (inactive)	-0.159 (inactive)	0.61 (inactive)	-0.0581	0.215 (inactive)	-0.914 (inactive)	-0.0406
C=CCNC(=O)[C@H]1[C@@H]2C(=O)O[C@@H](c3ccccc3)[C@@H](c3ccccc3)N2[C@@H](c2ccc(O)cc2)[C@]12C(=O)Nc1ccc(C#CCCO)cc12	-0.169	0.0368 (inactive)	0.722 (inactive)	0.452 (inactive)	-0.67 (inactive)	-0.374	-0.152	-0.944	-0.187	0.717	0.605 (inactive)	0.117	5.56 (inactive)	0.608 (inactive)	-0.763 (inactive)	0.443 (inactive)	-0.0803	0.67 (inactive)	-0.436 (inactive)	0.603
COc1cc2c(cc1OC)CN(C(=O)[C@H]1[C@@H]3C(=O)O[C@@H](c4ccccc4)[C@@H](c4ccccc4)N3[C@@H](c3ccccc3OCCO)[C@]13C(=O)Nc1ccc(C#CCCO)cc13)CC2	0.703	-0.964 (inactive)	0.677 (inactive)	0.712 (inactive)	1.64 (inactive)	0.225	-0.0567	-0.0954	0.142	1.75	-0.667 (inactive)	0.112	3.11 (inactive)	1.89 (inactive)	1.89 (inactive)	0.835 (inactive)	-0.482	1.44 (inactive)	1.26 (inactive)	0.819
CC(=O)NCCCC[C@@H]1NC(=O)[C@H]2C[C@@H](C(=O)O)[C@@H](c3ccc(O)cc3)N2C1=O	0.176	-0.798 (inactive)	-0.0331 (inactive)	5.71 (inactive)	7.82 (inactive)	0.481	0.0589	0.928	1.69	2.02	-0.73 (inactive)	0.249	2.25 (inactive)	2.24 (inactive)	-0.368 (inactive)	0.912 (inactive)	-1.14	1.61 (inactive)	0.625 (inactive)	1.64
COc1ccc([C@H]2C[C@H]3C(I)=C[C@@H]2C(=O)[C@]32CO2)cc1	-0.149	-0.307 (inactive)	-0.125 (inactive)	5.38 (inactive)	-1.6 (inactive)	1.25	-0.152	-0.067	-0.126	0.817	0.794 (inactive)	-0.28	0.524 (inactive)	0.0528 (inactive)	0.255 (inactive)	-0.0393 (inactive)	0.759	-0.546 (inactive)	-0.298 (inactive)	-0.974
COCCCNC(=O)[C@@H]1c2ccccc2C(=O)N(Cc2ccccc2OC)[C@H]1c1ccc(CO)cc1	0.924	-4.79 (inactive)	-2.25 (inactive)	-0.502 (inactive)	0.715 (inactive)	-0.665	-0.0136	0.825	-0.206	2.03	0.876 (inactive)	0.278	1.54 (inactive)	-0.0902 (inactive)	0.591 (inactive)	-0.631 (inactive)	2.45	-1.79 (inactive)	-3.52 (inactive)	-5.09
CN1C(=O)C2C=CC(C(O)c3c(F)cccc3Cl)N(NC(=O)OC(C)(C)C)C2C1=O (stereo not given)	0.213	0.736 (inactive)	0.232 (inactive)	0.622 (inactive)	0.947 (inactive)	1.18	0.181	0.622	0.591	-0.0049	-0.963 (inactive)	0.343	-0.332 (inactive)	0.119 (inactive)	-0.46 (inactive)	0.58 (inactive)	-1.11	-1.06 (inactive)	-0.495 (inactive)	-1.03
C=C[C@H](C)[C@@H](OC(=O)Nc1ccc(SC)cc1)c1ccc(O)c2ccccc12	0.64	-1.08 (inactive)	-0.492 (inactive)	-0.505 (inactive)	1.69 (inactive)	1.26	-0.0375	0.163	0.165	1.76	-0.751 (inactive)	0.0942	27.7 (active)	9.84 (active)	2.51 (inactive)	1.31 (inactive)	1.23	-5.52 (inactive)	-1.45 (inactive)	0.894
O=C(O)[C@@]1(CCS(=O)(=O)c2ccccc2)N=C(c2ccc(OCCCO)cc2)O[C@H]1c1ccccc1	-0.111	-0.798 (inactive)	0.0288 (inactive)	-0.23 (inactive)	-0.324 (inactive)	1.34	0.102	1.43	1.79	-0.338	0.183 (inactive)	0.0458	22.6 (active)	4.96 (inactive)	0.178 (inactive)	0.789 (inactive)	-0.238	-0.333 (inactive)	1.66 (inactive)	1.26
